In PubChem BioAssay AID588342 (National Center for Advancing Translational Sciences (NCATS), 2011):
Hit rate of the full screen: of about 360,000 compounds, about 25,000 (6.9%) were called active. Not shown: some 9% with an inconclusive outcome. This is one part of a sample in which actives are shown more often than they occur. Calls come from the whole dose curve; as a rule, active = well fitted inhibition curve with a large enough effect; inconclusive = small, poorly fitted or top-dose-only effect; inactive = flat fitted curve, though single readings scatter.

Each compound was assayed against Luciferin 4-monooxygenase (Photinus pyralis) (UniProt P08659) (assay: qHTS profiling assay for firefly luciferase inhibitor/activator using purifed enzyme and Km concentrations of substrates (counterscreen for miR-21 project)). Conditions: purified FLuc, luminescence inhibition; series mostly up to 57.5 µM; activity change, negative = inhibition: at the top concentration.
Chain of Luciferin 4-monooxygenase (Photinus pyralis) (P08659 whole entry, looked up): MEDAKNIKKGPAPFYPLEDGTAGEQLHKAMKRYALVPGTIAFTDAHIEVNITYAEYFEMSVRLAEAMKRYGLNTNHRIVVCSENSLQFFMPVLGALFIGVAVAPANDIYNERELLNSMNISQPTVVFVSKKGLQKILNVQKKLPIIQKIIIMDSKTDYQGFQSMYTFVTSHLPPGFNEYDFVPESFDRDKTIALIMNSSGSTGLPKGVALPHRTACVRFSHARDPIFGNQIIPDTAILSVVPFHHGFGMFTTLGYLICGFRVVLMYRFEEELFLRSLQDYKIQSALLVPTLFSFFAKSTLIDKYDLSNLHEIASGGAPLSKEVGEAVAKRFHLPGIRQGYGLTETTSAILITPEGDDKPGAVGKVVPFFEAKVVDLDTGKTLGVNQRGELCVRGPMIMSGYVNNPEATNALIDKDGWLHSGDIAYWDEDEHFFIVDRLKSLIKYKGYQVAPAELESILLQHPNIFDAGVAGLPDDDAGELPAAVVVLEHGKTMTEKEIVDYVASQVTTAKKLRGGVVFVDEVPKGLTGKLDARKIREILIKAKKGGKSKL
Procedure, shortened: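 Purified P. pyralis luciferase, 10 nM final, with Km-level 10 uM D-luciferin and 10 uM ATP in 50 mM Tris acetate pH 7.5, 10 mM Mg acetate, 0.01% Tween-20, 0.05% BSA; 6-point qHTS titration about 60 µM downward; luminescence read.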
Note: nearly all actives have a fitted effect of over 55% in size.
Potency is the fitted concentration of half-maximal effect.
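Throughout, for activity change, negative = inhibition: plate controls were vehicle for no effect and reference inhibitor for full effect.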

Row | SMILES | activity change, negative = inhibition | Potency
1 | COc1cc(N=Cc2c(O)c3ccccc3oc2=O)c(OC)cc1Cl | 0.283% (inactive) | 
2 | CCc1ccccc1NC(=O)c1cnn(-c2ccc(F)cc2)c1C1CCNCC1 | -0.346% (inactive) | 
3 | CC(=O)Oc1ccc(C)cc1N1C(=O)c2ccc(C(=O)O)cc2C1=O | -5.61% (inactive) | 
4 | COc1ccccc1CNC(=O)C(=O)NCC(c1cccs1)S(=O)(=O)c1cccs1 (configuration not stated) | -10.2% (inactive) | 
5 | O=C(Cc1c(F)cccc1Cl)Nc1ncc([N+](=O)[O-])s1 |  | 21.3 µM (active)
6 | COc1ccc(Br)cc1/C=N/NC(=O)c1cccc(S(=O)(=O)N2CCOCC2)c1 | 5.78% (inactive) | 
7 | COc1ccc(C(=O)/C=C/c2ccc(-c3ccccc3)cc2)cc1CSCC(=O)O | 0.374% (inactive) | 
8 | Cc1ccc(S(=O)(=O)N2CCOCC2)cc1NC(=O)COC(=O)c1cnccn1 | 4.43% (inactive) | 
9 | Cc1occc1C(=O)Nc1nnc(-c2ccncc2)s1 | -0.684% [at 2.3 µM] (inactive) | 
10 | CC(C)(C)OC(=O)Nc1ccc([C@@H](NC(=O)OC(C)(C)C)C(=O)OC(C)(C)C)cc1 | 2.72% (inactive) | 
11 | COc1cccc(NC(=O)N2CCCC2C(=O)NC2CCCCC2)c1 (configuration not stated) | 0.664% (inactive) | 
12 | O=C(NCCCc1ccccc1)c1ccc2c(c1)sc1nc(-c3ccc(F)cc3)cn12 | -6.72% (inactive) | 
13 | NC(=O)COc1ccc(C23CC4CC(CC(C4)C2)C3)cc1 |  | 12 µM (active)
14 | CCn1c(SCC(=O)N/N=C/c2ccncc2)nc2ccccc21 | -2.42% (inactive) | 
15 | COc1ccc(NC(=O)CS(=O)(=O)c2ccccc2)cc1 | -2.89% (inactive) | 
16 | CSc1ccc(Cl)c(C(=O)OCC(=O)N2CCNC2=O)c1 | -4.07% (inactive) | 
17 | Cc1cccc(CC(=O)N2CC(=O)Nc3ccc(F)cc3C2c2ccccc2)c1 (configuration not stated) | -1.47% (inactive) | 
18 | O=C(COC(=O)Cn1[nH]c(=O)c2ccccc2c1=O)Nc1ncc(Cl)cc1Cl | -0.206% (inactive) | 
19 | CCC(CC)c1nnc(NC(=O)/C=C/c2ccco2)s1 | 2.36% (inactive) | 
20 | COc1ccc(OC)c(NC(=O)CSc2nc3ccccc3nc2N2CCCCC2)c1 | 6.02% (inactive) | 
21 | Cc1[nH]c2ccccc2c1C(c1ccccc1)c1cccs1 (configuration not stated) | -7.8% (inactive) | 
22 | O=C(Cc1nc2ccccc2[nH]c1=O)c1ccc(Cl)cc1 |  | 0.757 µM (active)
23 | NC(=O)C1CCN(C(=O)c2ccc(-c3ccccc3)cc2)CC1 | 2.52% (inactive) | 
24 | NC1=NC(=O)S/C1=C\c1ccc(O)cc1 | -7.93% (inactive) | 
25 | CC(C)CC(=O)N/C(N)=N/c1nc2ccccc2s1 |  | 0.953 µM (active)
26 | Cc1nc(N2CCOCC2)nc2c1CCCC2 | -5.44% (inactive) | 

Row | SMILES | activity change, negative = inhibition | Potency
27 | CCOc1ccc(/C=N/NC(=O)CSc2ccccn2)cc1O | -2.26% (inactive) | 
28 | CCOC(=O)c1cc2cc3ccccc3cc2oc1=O |  | 9.53 µM (active)
29 | O=C(Nc1ccccc1C(=O)N1CCCCC1)c1ccco1 | 2.11% (inactive) | 
30 | COc1ccc(CCNCc2c(-c3ccccc3)n(C)c3ccccc23)cc1 | -0.95% (inactive) | 
31 | Cc1ccc2c(=O)c(C(=O)c3ccc(Cl)cc3)cn(CC(=O)NC3CCCCC3)c2n1 | -2.08% (inactive) | 
32 | COc1ccc2cc(CNc3ccc(OC)c(OC)c3)c(=O)n(CC(=O)Nc3ccccc3F)c2c1 | 5.48% (inactive) | 
33 | O=C(CN(c1cc(C(F)(F)F)ccc1Cl)S(=O)(=O)c1ccccc1)NCc1cccnc1 | 7.62% (inactive) | 
34 | CCCNc1ncnc2c1c(-c1ccccc1)cn2-c1ccc(OCC)cc1 | -5.23% (inactive) | 
35 | COc1ccc(NC(=O)CSc2nc3ncccc3[nH]2)c(OC)c1 | -0.297% (inactive) | 
36 | COc1ccc(C)cc1NC(=O)CN1c2cccc3cccc(c23)S1(=O)=O | -0.145% (inactive) | 
37 | Nc1cccc(CCc2nc3ccccc3[nH]2)c1 | -21.6% (inactive) | 
38 | C/C(=N\Nc1nc(Nc2ccccc2)nc(N2CCOCC2)n1)c1cccs1 |  | 19 µM (active)
39 | CCC(=O)c1ccc(OCC(=O)Nc2ccc(N3CCCCC3)cc2)cc1 | 0.479% (inactive) | 
40 | COc1ccc(CCC(=O)NCc2ccc3c(c2)CCN3C(=O)c2ccc(F)cc2)cc1 | -15.3% (inactive) | 
41 | O=C(Nc1ccccc1-c1ccccc1)c1cccs1 | 5.07% (inactive) | 
42 | CCOc1ccc(Nc2nc(Cl)nc(N3CCN(c4ccc(OC)cc4)CC3)n2)cc1 | -4.25% (inactive) | 
43 | COc1ccc(OCCNC(=O)c2cc(C3CC3)nc3c2cnn3C(C)C)cc1 | -1.66% (inactive) | 
44 | O=C(Nc1ccc(O)c(-c2nc3ccccc3o2)c1)c1ccc(-c2cccc(Cl)c2)o1 | 3.47% (inactive) | 
45 | Cc1c(C)c2ccc(OCC(=O)N3CCC(C(=O)O)CC3)c(C)c2oc1=O |  | 23.9 µM (active)
46 | COc1ccc(CNC(=O)Cc2ccc(-c3ccccc3)cc2)cc1OC | -1.07% (inactive) | 
47 | O=C(c1cccc(Br)c1)N1CCN(C2=NS(=O)(=O)c3ccccc32)CC1 | 0.454% (inactive) | 
48 | Cc1cc(/C=C2/SC(=O)N(CC(=O)OC(C)C)C2=O)c(C)n1C |  | 15.1 µM (active)
49 | COc1cccc(N2CCN(S(=O)(=O)c3cc(Br)cc4c3N(C(=O)C3CC3)CC4)CC2)c1 | 0.1% (inactive) | 
50 | Cc1nnc(SCc2nc3ccccc3nc2C)s1 | -1.45% (inactive) | 
51 | COC(=O)c1cccc(C(=O)N2CCCC(Nc3ccc4c(c3)OCCO4)C2)c1 (configuration not stated) |  | inactive
52 | COC(=O)[C@]1(C)N[C@H](c2ccc(-c3ccc(Cl)c(Cl)c3)cc2)[C@@H]2C(=O)N(C)C(=O)[C@@H]21 |  | 15.1 µM (active)

Row | SMILES | activity change, negative = inhibition | Potency
53 | CCOC(=O)C1C(=O)NC(N2CCN(c3ccccc3)CC2)=NC1c1ccco1 (configuration not stated) | 4.85% (inactive) | 
54 | COc1ccccc1N1CCN(C(=O)C2Cc3ccccc3CN2C(=O)c2ccco2)CC1 (configuration not stated) | 3.04% (inactive) | 
55 | Cc1nc2ccc(S(=O)(=O)NC(C(=O)NCc3ccccc3Cl)C(C)C)cc2s1 (configuration not stated) | -1.2% (inactive) | 
56 | O=C(c1ccc2nc(N3CCOCC3)sc2c1)N1CCN(c2ccc(Cl)cc2)CC1 | -1.27% (inactive) | 
57 | COc1cccc(CNC(=O)Cn2ncn3c(cc4ccccc43)c2=O)c1 | 3.75% (inactive) | 
58 | Cc1c(C(=O)NC2CCCCC2)oc2ccccc12 |  | 15.1 µM (active)
59 | O=C(O[C@H]1[C@H](Cc2ccccc2)NS(=O)(=O)[C@H]2C[C@@H]3C=C[C@]12O3)c1ccc([N+](=O)[O-])cc1 | 4.04% (inactive) | 
60 | COc1cccc(NC(=O)N2CCN(C(=O)c3nsc4ccccc34)CC2)c1 | 5.08% (inactive) | 
61 | COCCCNC(NC(=O)c1ccc(OC)cc1)C(Cl)(Cl)Cl (configuration not stated) | -0.556% (inactive) | 
62 | CCc1ccc(CNC(=O)c2cc3cc4ccc(OC)cc4nc3o2)cc1 | -1.47% (inactive) | 
63 | CNC(=S)NNC(=O)c1sccc1OCc1ccccc1 | 0.426% (inactive) | 
64 | O=S(=O)(NCc1ccccc1Cl)c1cnc[nH]1 | -0.378% (inactive) | 
65 | Cc1ccc(-c2cc(C(=O)NCc3cn(C)nc3C)c3cc(Br)ccc3n2)cc1 |  | 1.9 µM (active)
66 | COc1cccc(C(c2c(O)cc(C)n(Cc3ccco3)c2=O)N2CCN(c3ccccc3)CC2)c1 (configuration not stated) | -13.6% (inactive) | 
67 | COc1cc(OC)c(C(=O)NC2CCCCCC2)cc1OC | -18.4% (inactive) | 
68 | O=C(Nc1ccc(Br)cc1)c1ccc(Br)c(S(=O)(=O)NCc2ccccc2)c1 | -6.22% (inactive) | 
69 | O=C(Nc1cccc(-c2nc3ccccc3o2)c1)c1cccc(Br)c1 | -18.3% (inactive) | 
70 | Cn1c2c(c(=O)n(C)c1=O)C(c1cccc([N+](=O)[O-])c1)Nc1ccccc1O2 (configuration not stated) | 9.28% (inactive) | 
71 | CCOC(=O)C1CCCN(CC(=O)Nc2cc(C)c3c(=O)oc4ccccc4c3n2)C1 (configuration not stated) | -2.78% (inactive) | 
72 | Cc1cccn2c(=O)c3cc(C(=O)NC(C)c4ccccc4)c(=N)n(CCCO)c3nc12 (configuration not stated) | -2.84% (inactive) | 
73 | COC(=O)c1cc(NC(=O)CCc2c(C)nc3c4c(C)cc(C)nc4nn3c2C)cc(C(=O)OC)c1 | -4.62% (inactive) | 
74 | COc1ccccc1CCNC(=O)c1cccn1-c1nnc(N2CCCCC2)s1 | -13.9% (inactive) | 
75 | Cc1ccccc1NC(=O)CSc1nc2ccc(Nc3nc(N4CCOCC4)nc(N4CCOCC4)n3)cc2s1 | 0.0802% (inactive) | 
76 | COc1ccc(N(C)C(=O)C2CCN(S(=O)(=O)c3cc(Br)cc4c3N(C(C)=O)CC4)CC2)cc1 | -2.94% (inactive) | 
77 | Cc1ccc(C)c(N2CCN(C(=O)CN3C(=O)COc4ccc(S(=O)(=O)N5CCCCCC5)cc43)CC2)c1 | -11.7% (inactive) | 
78 | C=CCC1(CC=C)CCCN1C(=O)c1cc(COc2ccc(-n3cncn3)cc2)on1 | -3.43% (inactive) | 

Row | SMILES | activity change, negative = inhibition | Potency
79 | Cc1c(Cl)cccc1NC(=O)NCCCN1CCCC1=O | -0.71% (inactive) | 
80 | COc1cccc(N2C(=O)C3CCCN3C2c2ccc(F)cc2)c1 (configuration not stated) | -2.91% (inactive) | 
81 | Cc1cc(C)n2nc(CNS(=O)(=O)c3c(F)c(F)c(F)c(F)c3F)nc2n1 | -0.955% (inactive) | 
82 | O=C(Nc1ccc(Br)c2cccnc12)c1ccc(Cn2cc([N+](=O)[O-])cn2)o1 | 1.86% (inactive) | 
83 | COc1ccc(Cn2c(-c3ccc(Cl)cc3)c[n+]3ccccc23)cc1 |  | 19 µM (active)
84 | COc1cc(OC)c(NC(=O)c2c3c(nn2C)-c2ccccc2SC3)cc1Cl | -3.89% (inactive) | 
85 | Cc1ccccc1CSc1nnc(-c2ccccc2)c(=O)[nH]1 |  | 19 µM (active)
86 | CCOC(=O)c1c(NC(=O)c2ccc(S(=O)(=O)N3CCCC(C)C3)cc2)sc2c1CCN(C(C)C)C2 (configuration not stated) | -1.35% (inactive) | 
87 | C/C(=C/c1ccccc1)C(=O)N1CCN(c2ccccc2)CC1 | -12.4% (inactive) | 
88 | CCc1ccc2oc(-c3ccc(C)c(NC(=O)/C=C/c4ccco4)c3)nc2c1 |  | 3.01 µM (active)
89 | Cc1nn(Cc2ccccc2)c(C)c1C(=O)NCCCN1CCCC1=O | -2.49% (inactive) | 
90 | CCOC(=O)c1c(C)oc2nc(C)nc(N(CC(C)C)CC(C)C)c12 | -7.08% (inactive) | 
91 | O=C(CCc1ccccc1F)N1CCN(c2ccccc2)CC1 | 3.75% (inactive) | 
92 | COc1ccc2cc(C3=CC(=O)C[C@H](c4ccc5c(c4)OCO5)C3)ccc2c1 | 3.7% (inactive) | 
93 | COCCN1Cc2cccc(C(=O)Nc3ccccc3OC)c2C1=O | -1.7% (inactive) | 
94 | Cc1cc(-c2csc(N)n2)c(C)n1-c1ccccc1 |  | 19 µM (active)
95 | CSc1c(SCc2ccccc2)cnn(Cc2ccccc2)c1=O | -18.5% (inactive) | 
96 | Cc1cccc(NC(=O)C2CC(=O)OC23CCCC3)c1 (configuration not stated) | 2.02% (inactive) | 
97 | COc1cc(/C=C(\C#N)c2nc3ccccc3[nH]2)ccc1O |  | 4.78 µM (active)
98 | CCOc1ccc(NC(=O)CCc2c(C)nn(-c3ccc(N4CCCC4)nn3)c2C)cc1 | -15.8% (inactive) | 
99 | O=C(NC1CC1)c1ccc(-c2ccccc2)cc1 |  | 16.9 µM (active)
100 | COc1cccc(N2CC(NC(=O)/C=C\c3ccccc3)CC2=O)c1 (configuration not stated) | 1.08% (inactive) | 
101 | Cc1cc(=O)oc(C)c1C(=O)Nc1cnc2ccccc2c1 | -0.785% (inactive) | 
102 | COCCn1c(SCC(=O)c2cc(C)ccc2C)nc2cc(C(=O)NC3CCCC3)ccc2c1=O | -4.5% (inactive) | 
